Shown are actives, neighbours in structure and some others; about 2.3% of the full set was active somewhere.
SENP6 block: inhibitors of human SENP6 protease; Q9GZR1; Recombinant SENP6 catalytic domain, aminoluciferin luminescence; inhibition, % at 10 µM; hit rate 1.8% among 330,000;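 active means inhibition above about 50% at the single tested dose, limit read from the data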;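 further: plate controls were DMSO wells with enzyme for no effect and DMSO wells lacking enzyme for full effect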
SENP7 inh: blocks the human protease SENP7 | inhibition, % at 5 µM | recombinant SENP7, Z-RLRGG-aminoluciferin luminescence, 40 min | Q9BQF6 | hit rate 1.5% among 330,000;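 active means inhibition above about 50% at the single test dose, limit read from the data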;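 further: plate controls were DMSO with enzyme for no effect and no enzyme buffer wells for full effect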
SENP8 block-1: blocks the human protease SENP8; Q96LD8; hit rate 1.2% among 330,000; AID 2540; inhibition, % at 10 µM; purified SENP8, Z-RLRGG-aminoluciferin cleavage, luminescence; in the data active means inhibition above about 50%
Target sequence (Q96LD8 whole entry, looked up): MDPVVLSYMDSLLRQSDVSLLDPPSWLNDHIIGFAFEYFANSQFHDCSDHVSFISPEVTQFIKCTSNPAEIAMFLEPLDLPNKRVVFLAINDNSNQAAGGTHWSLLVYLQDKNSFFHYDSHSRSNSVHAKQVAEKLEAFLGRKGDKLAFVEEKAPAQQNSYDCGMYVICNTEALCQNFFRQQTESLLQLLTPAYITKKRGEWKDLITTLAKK
SENP8 block-2: blocks human SENP8 cleavage of Nedd8 substrate; recombinant SENP8, Nedd8 substrate fluorescence; inhibition, % at 20 µM; hit rate 0.64% among 360,000; AID 602440; in the data active means inhibition mostly above about 40%, no sharp cut-off; inactive means mostly below about 27%
HSP90 inh: HSP90 refolding inhibition in rabbit reticulocyte lysate | luciferase refolding luminescence, 3 h | inhibition, % at 5.6 µM | hit rate 0.91% among 290,000 | AID 1789;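 active means inhibition above the screen-wide mean plus 3 SD, computed separately per campaign, cut at about 16% in these data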;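 further: 0% = DMSO wells and 100% = 60 µM geldanamycin wells; inhibitors lower the luminescence because luciferase stays unfolded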
LGR2 inh: Drosophila LGR2 receptor signaling inhibition | HEK293 LGR2, CRE-luciferase, bursicon-stimulated, 4 h | inhibition, % at 9.99 µM | hit rate 0.35% among 380,000;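 active means drop in luminescence signal, shown as inhibition above about 50% in the replicate tests, limit read from the data, passing the limit was not always enough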;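 further: agonist challenge used bursicon conditioned medium at about half maximal strength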
SENP8 conf: confirmation of human SENP8 protease inhibitors; shares compounds with SENP7 inh; Recombinant SENP8, Z-RLRGG-aminoluciferin luminescence, 60 min; inhibition, % at 12.5 µM; hit rate 40% among 6,200; AID 488912;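 active means mean inhibition across replicates above about 50%, limit read from the data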
SENP6 conf: confirmation of human SENP6 protease inhibitors | hit rate 58% among 6,200 | inhibition, % at 12.5 µM | shares compounds with SENP7 inh | recombinant SENP6, Z-RLRGG-aminoluciferin luminescence
SENP7 conf: confirmation of human SENP7 protease inhibitors; shares compounds with SENP7 inh; recombinant SENP7, Z-RLRGG-aminoluciferin luminescence, 40 min; inhibition, % at 12.5 µM; hit rate 69% among 6,200
Casp3 SENP sel: caspase-3 inhibition (SENP selectivity assay). inhibition, % at 12.5 µM. purified caspase-3, Z-DEVD-aminoluciferin luminescence, 60 min. AID 488918. hit rate 60% among 6,200. shares compounds with SENP7 inh;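 active means mean inhibition above about 50%, limit read from the data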;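 further: plate controls were enzyme with DMSO for no effect and wells without caspase-3 for full effect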
Target sequence (P42574 28-227 limits assumed): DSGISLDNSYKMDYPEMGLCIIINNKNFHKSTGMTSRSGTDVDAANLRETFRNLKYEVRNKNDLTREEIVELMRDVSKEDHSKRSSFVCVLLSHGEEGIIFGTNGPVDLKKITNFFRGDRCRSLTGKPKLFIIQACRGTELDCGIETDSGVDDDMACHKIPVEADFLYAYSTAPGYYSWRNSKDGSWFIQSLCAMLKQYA
Luc interf: luminescence interference (SENP counter-screen) | hit rate 39% among 6,200 | Pre-incubated SENP8/Z-RLRGG-aminoluciferin, luciferase luminescence interference | shares compounds with SENP7 inh | inhibition, % at 12.5 µM;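 active means mean inhibition above about 50% when retested at one dose, limit read from the data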;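 further: plate controls were DMSO wells with completed reaction for no effect and substrate without enzyme for full effect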
The depositor's hits bear a star; nt = no result shown.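 How the source made its calls, unless noted: active means mean inhibition above about 50% in the one-dose retest (limit read from the data); inactive means the rest.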

SMILES	SENP6 block	SENP7 inh	SENP8 block-1	SENP8 block-2	HSP90 inh	LGR2 inh	SENP8 conf	SENP6 conf	SENP7 conf	Casp3 SENP sel	Luc interf
Cc1ccc(-c2csc(NC(=O)COC(=O)c3cccc(S(=O)(=O)N4CCOCC4)c3)n2)cc1	51*	36	0	nt	-10	nt	52*	51*	83*	70*	53*
CN(C(=O)c1ccco1)c1nc2c(s1)CCCC2	-4	92*	85*	28	5	nt	8	91*	101*	94*	89*
CCOC(=O)[C@]12CCC=C1N(CCC1=CCCCC1)C(=O)[C@H](CC(=O)NCCCN1CCCC1=O)C2	nt	nt	nt	23	nt	12	nt	nt	nt	nt	nt
O=c1/c(=C/c2ccc(O)cc2)sc2n1CCCN=2	86*	64*	80*	15	-5	nt	86*	84*	96*	88*	84*
O=C(O)C[C@@H]1CC[C@@H]2[C@H](COC[C@@H](O)CN2S(=O)(=O)c2ccc(F)cc2)O1	nt	nt	nt	nt	nt	1	nt	nt	nt	nt	nt
CC(C)NC(=O)N(C)C[C@@H]1Oc2ccc(NC(=O)CCCCCC(=O)Nc3ccccc3N)cc2C(=O)N([C@H](C)CO)C[C@H]1C	nt	nt	nt	nt	nt	2	nt	nt	nt	nt	nt
O=c1c2ccccc2nc2oc3ccccc3n12	88*	80*	74*	-25	3	-43	44	48	70*	82*	16
O=C(C[C@@H]1CC[C@@H](NC(=O)CC2CC2)[C@H](CO)O1)NCc1ccc(Cl)cc1	nt	nt	nt	nt	nt	8	nt	nt	nt	nt	nt
CC=Cc1ccc2n(c1=O)C[C@@H]1[C@@H](CO)[C@H](C(=O)NCC)N(C(=O)CC3CC3)[C@H]21 (mixture of isomers)	nt	nt	nt	nt	nt	-8	nt	nt	nt	nt	nt
COc1ccc(NC(=O)Nc2ccc3c(c2)C(=O)N([C@@H](C)CO)C[C@@H](C)[C@@H](CN(C)S(=O)(=O)c2ccc(C)cc2)OCCCC[C@@H](C)O3)cc1	nt	nt	nt	nt	nt	6	nt	nt	nt	nt	nt
COCCOC(=O)CSc1ncccc1-c1nc2cc(C)c(C)cc2[nH]1	21	95*	93*	-439	0	-30	93*	96*	102*	96*	96*
O=C(O)c1ccccc1CSc1nc2ccccc2[nH]1	70*	47	47	0	3	6	72*	70*	87*	88*	76*
O=C(O)c1ccc(C(=O)C(=O)c2ccccc2)cc1	66*	17	38	15	-1	0	43	40	80*	85*	67*
CC(C)c1cn(CC[C@H]2CC[C@H](NC(=O)C3CCCC3)[C@@H](CO)O2)nn1	nt	nt	nt	nt	nt	1	nt	nt	nt	nt	nt
CCOC(=O)c1[nH]c(C)c(C(=O)Nc2ccc3c(c2)OCCO3)c1C	4	5	0	30	0	0	nt	nt	nt	nt	nt
c1ccc2c3c(cc(N4CCOCC4)c2c1)OC1(N2CCOCC2)CCCCC1O3 (stereo not drawn)	80*	45	38	-290	1	4	11	18	11	4	3
C=C(C)CNC(=O)c1ccc2nc(Cc3ccc(OC)cc3)oc2c1	49	51*	17	33	-5	-43	40	39	75*	66*	48
O=[N+]([O-])c1ccc(N/N=C/c2cccc(O)c2O)cc1	78*	39	59*	-57	-6	-121	39	46	84*	37	68*
Nc1[nH]n(-c2ccccc2)c(=O)c1N=Nc1ccccc1	72*	67*	43	28	-3	-96	-4	45	83*	42	-6
O=C(NC1CCCCC1)c1ccc2c(c1)OCO2	1	9	-8	4	6	-26	nt	nt	nt	nt	nt
C[C@@H]1CN([C@H](C)CO)C(=O)c2cccc(NC(=O)CCCCCC(=O)Nc3ccccc3N)c2O[C@@H]1CN(C)S(=O)(=O)c1cccs1	nt	nt	nt	nt	nt	26	nt	nt	nt	nt	nt
CCCN1[C@@H]2c3ccc(-c4ccccc4OC)c(=O)n3C[C@@H]2[C@@H](CO)[C@@H]1C(=O)Nc1nccs1	nt	nt	nt	nt	nt	12	nt	nt	nt	nt	nt
Cc1cccc(Nc2nc3ccccc3s2)c1C	69*	83*	65*	16	-3	-20	-15	74*	94*	59*	29
Cc1ccc(-c2cc(C(=O)N/N=C/c3ccccc3O)n[nH]2)o1	67*	52*	49	6	-2	-42	-1	-3	86*	53*	30
Cc1noc(C)c1NC(=O)N(C)C[C@@H]1Oc2ccc(NC(=O)Cc3ccccc3)cc2CC(=O)N([C@@H](C)CO)C[C@@H]1C	nt	nt	nt	nt	nt	-3	nt	nt	nt	nt	nt
SMILES	SENP6 block	SENP7 inh	SENP8 block-1	SENP8 block-2	HSP90 inh	LGR2 inh	SENP8 conf	SENP6 conf	SENP7 conf	Casp3 SENP sel	Luc interf
Cc1ccc(-c2nc3ccccn3c2NCc2ccc3c(c2)OCO3)cc1	51*	-4	1	-298	4	nt	29	20	43	26	40
O=C(NNC(=S)Nc1ccccc1Cl)c1ccccc1Cl	73*	50	74*	8	0	-41	40	28	18	10	13
Cc1noc(C)c1NC(=O)Nc1cccc2c1O[C@H](CN(C)CC1CC1)[C@H](C)CN([C@H](C)CO)C2=O	nt	nt	nt	nt	nt	-2	nt	nt	nt	nt	nt
C[C@@H]1CN([C@H](C)CO)C(=O)c2c(c3ccccc3n2C)-c2ccccc2CO[C@@H]1CN(C)C(=O)Nc1ccc(-c2ccccc2)cc1	nt	nt	nt	nt	nt	13	nt	nt	nt	nt	nt
CCn1nccc1C(=O)Nc1ccc(C)c(C)c1	70*	82*	65*	10	-5	nt	69*	64*	91*	84*	75*
CC(=O)Nc1ccc2oc(-c3ccccc3Br)nc2c1	84*	59*	58*	-222	7	10	81*	76*	90*	68*	65*
C[C@H](CO)N1C[C@H](C)[C@H](CN(C)C(=O)C2CCCCC2)OCCCC[C@H](C)Oc2ccc(NS(C)(=O)=O)cc2C1=O	nt	nt	nt	nt	nt	-7	nt	nt	nt	nt	nt
C/C=C/c1ccc([C@@H]2[C@@H](CO)N(C(=O)c3cnccn3)C23CN(C(C)=O)C3)cc1	nt	nt	nt	nt	nt	-4	nt	nt	nt	nt	nt
C=C(C)CN(CC)c1nc(N)c2c(N)nc3c(c2c1C#N)CC(=O)N3C12CC3CC(CC(C3)C1)C2	85*	27	86*	-210	3	nt	-10	-5	-10	-11	-7
CC=Cc1ccc2n(c1=O)C[C@H]1[C@H](CO)[C@@H](C(=O)NCC)N(CC3CCOCC3)[C@@H]21 (mixture of isomers)	nt	nt	nt	nt	nt	-14	nt	nt	nt	nt	nt
C[C@H](O)C#Cc1ccc2c(c1)O[C@@H](CN(C)C(=O)Nc1ccccc1)[C@H](C)CN([C@H](C)CO)S2(=O)=O	nt	nt	nt	nt	nt	-5	nt	nt	nt	nt	nt
COc1c(O)cc2c(c1O)C1OC(CO)C(O)C(O)C1OC2=O (stereo not drawn)	-6	-6	-5	9	nt	-5	nt	nt	nt	nt	nt

From PubChem
